Data on nine compounds can be found in PubChem BioAssay (Tox21).

Values without a mark were called inactive. Records with an inconclusive call do not appear. Calls of active or inactive are those of the source. Unless noted, calls follow the shape of the dose curve; as a rule, active = well fitted curve in the direction sought with a large enough effect in the repeat runs; inconclusive = weak or mixed curves; inactive = no such curve, though single readings can be large; an effect the other way counts as inactive or inconclusive.

Assay [1] addresses Luciferin 4-monooxygenase (Photinus pyralis) (UniProt P08659). Kind of assay: qHTS assay to identify small molecule inhibitors of firefly luciferase (AID 1224835). Also: nearly all actives have a fitted effect of over 25% in size. Also: potency is read from the fitted curve at half-maximal effect. A digest of the protocol: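 Quantitative HTS format; KM concentrations of both substrates. Purified P. pyralis FLuc activity quantified from luminescence images.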
Assay [2] in a line: qHTS assay to identify small molecule agonists of the constitutive androstane receptor (CAR) signaling pathway - cell viability counter screen (AID 1224836). Also: nearly all actives have a fitted effect of over 45% in size. Also: potency is read from the fitted curve at half-maximal effect. The method, boiled down:
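Compound titrations (15 concentrations) went onto HepG2-CYP2B6-hCAR cells 4 h after seeding, alongside PK11195 at a final 0.75 uM; a 23 h, 37 C/5% CO2 incubation preceded CellTiter-Fluor viability measurement.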
A general note: Quantitative high-throughput screening tests each substance at several concentrations.

Assay [3] is described as follows: qHTS assay to identify small molecule antagonists of the constitutive androstane receptor (CAR) signaling pathway - cell viability counter screen (AID 1224837). Also: nearly all actives have a fitted effect of over 45% in size. Also: potency is read from the fitted curve at half-maximal effect. The method, boiled down:
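Read-out: CellTiter-Fluor fluorescence after 23 hr at 37 C/5% CO2. Cells: HepG2 double-stable for hCAR and CYP2B6-2.2kb. Compounds tested at 15 concentrations in the presence of CITCO, final concentration 50 nM.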

A short description of assay [4]: qHTS assay to identify small molecule antagonists of the estrogen related receptor signaling pathway with the pleiotropic PPARgamma coactivator (PGC) from Tox21 10K library - cell viability counter screen (AID 1224840; active = well fitted cell-killing curve with a large enough effect in the repeat runs, not every such curve was filed as active; also: nearly all actives have a fitted effect of over 40% in size; also: potency is read from the fitted curve at half-maximal effect). A digest of the protocol:
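Fluorescence read-out of CellTiter-Fluor viability reagent, added after cells had been exposed to compound in DMSO for 17.5 h at 37 C; 30 min development at 37 C/5% CO2. Cells: PGC/ERR line, 2,000/well.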

Assay [5] is described as follows: qHTS assay to identify small molecule antagonists of the estrogen related receptor signaling pathway with the pleiotropic PPARgamma coactivator (PGC) from Tox21 10K library (AID 1224841; call rule not given here; also: actives are mostly falling curves and most rising ones were filed inactive; nearly all actives have a fitted effect of over 50% in size; also: potency is read from the fitted curve at half-maximal effect). The method, boiled down: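 Luminescence read-out (One-Glo luciferase reagent, 30 min at room temperature) from PGC/ERR cells exposed to DMSO-dissolved test compounds for 18 h at 37 C; cells, 2,000 per well, had been preincubated 6 h before compound transfer.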

Assay [6] is described as follows: qHTS assay to identify small molecule agonists of the estrogen related receptor signaling pathway with the pleiotropic PPARgamma coactivator (PGC) from Tox21 10K library (AID 1224842). Also: nearly all actives have a fitted effect of over 15% in size. The method, boiled down: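 PGC/ERR reporter cells (NTP line) were seeded 2,000 per well, rested 6 h at 37 C/5% CO2, then pin-dosed with compounds in DMSO for 18 h at 37 C; luciferase read by One-Glo luminescence after 30 min at room temperature.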

In assay [7] the target is Thyrotropin receptor (Homo sapiens) (UniProt P16473). Nature of the assay: qHTS assay to identify small molecule agonists of the thyroid stimulating hormone receptor (TSHR) signaling pathway (AID 1224843; calls by dose curve; also: nearly all actives have a fitted effect of over 45% in size). A digest of the protocol:
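Using 15 concentrations per compound in triplicate, cAMP production was monitored in TSHR-HEK293 cells after 30 min compound incubation at RT; HTRF reagents followed, with fluorescence intensity recorded after 1 h.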

Assay [8] can be described thus: qHTS assay to identify small molecule agonists of the hypoxia (HIF-1) signaling pathway - cell viability counter screen (AID 1224844; calls by dose curve; also: nearly all actives have a fitted effect of over 50% in size; also: potency is read from the fitted curve at half-maximal effect). The method, boiled down:
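CellTiter-Glo luminescence read-out, 30 min RT, taken in the same wells as the beta-lactamase HRE reporter assay; HRE-bla ME-180 cells, 0.5% dialyzed FBS, 17 hr compound treatment at 37C, 5% CO2.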

Assay [9] in a line: qHTS assay to identify small molecule agonists of H2AX (AID 1224845; active = well fitted activation curve with a large enough effect in the signal ratio in the repeat runs, not every such curve was filed as active; the % refers to the signal ratio; also: potency is read from the fitted curve at half-maximal effect). A digest of the protocol: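 Wild-type CHO-K1 cells plated overnight, then exposed 3 hr at 37C to compounds at 15 concentrations (0.76% DMSO). Lysed, then HTRF anti-pH2AX(S139)-cryptate/anti-H2AX-d2 detection after 24 hr at room temperature; emissions 665 and 620 nm.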
Assay [10] can be described thus: qHTS assay to identify small molecule agonists of the hypoxia (HIF-1) signaling pathway (AID 1224846; active = well fitted activation curve with a large enough effect in the signal ratio in the repeat runs, not every such curve was filed as active; the % refers to the signal ratio). A digest of the protocol: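 Beta-lactamase FRET read-out (CCF4-AM substrate) from ME-180 cells carrying an HRE-driven bla reporter, after 17 hrs compound exposure at 37C/5% CO2. Cells were seeded at 2,000 per well in 0.5% dialyzed FBS medium and preincubated 5 hrs.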

Assay [11] is described as follows: qHTS assay to identify small molecule agonists of H2AX - cell viability counter screen (AID 1224847; calls by dose curve; also: nearly all actives have a fitted effect of over 30% in size; also: potency is read from the fitted curve at half-maximal effect). A digest of the protocol:
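Read-out: CellTiter-Glo luminescence, 30 min RT. Cells: wild-type CHO-K1, 1000/well, 10% FBS, plated overnight at 37C. Treatment: 15 concentrations, 3 hr, 37C, 0.76% DMSO.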

The nature of assay [12]: qHTS assay to identify small molecule antagonists of the estrogen related receptor (ERR) signaling pathway from Tox21 library (AID 1224848). Also: nearly all actives have a fitted effect of over 50% in size. Also: potency is read from the fitted curve at half-maximal effect. The method, boiled down:
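Tox21 10K compounds in DMSO tested for ERR pathway antagonism in NTP's ERR cell line; 18 h, 37 C exposure; ONE-Glo luminescence.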

Assay [13] is described as follows: qHTS assay to identify small molecule agonists of the estrogen related receptor (ERR) signaling pathway from Tox21 library (AID 1224849; calls by dose curve; also: nearly all actives have a fitted effect of over 15% in size). The following applies: ERR reporter cell line, ONE-Glo luciferase, 18 h; at 92.4 µM (top of the series) unless noted. A digest of the protocol: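 Luminescence readout (ONE-Glo, 30 min RT) after 18 h compound exposure at 37 C of NTP-supplied ERR reporter cells; cells were plated 6 h before compound addition by pin tool.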

The nature of assay [14]: qHTS RealTime-Glo MT Cell Viability Assay in HepG2 cells - 24 hour (AID 1224867). Also: nearly all actives have a fitted effect of over 50% in size. Also: potency is read from the fitted curve at half-maximal effect. A digest of the protocol:
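Compound treatment began 5 h after plating HepG2 cells (600/well) with NanoLuc luciferase and prosubstrate. Plates stayed at 37 C for 40 h; luminescence was captured at six time points, 0 h through 40 h.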

Assay [15] can be described thus: qHTS RealTime-Glo MT Cell Viability Assay in HEK293 cells - 32 hour (AID 1224868). Also: nearly all actives have a fitted effect of over 50% in size. Also: potency is read from the fitted curve at half-maximal effect. The method, boiled down:
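Quantitative high-throughput screen of the Tox21 10K library in HEK293: cells and RealTime-Glo reagents plated together, compound added at 5 h, luminescence monitored through 40 h at 37 C.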

For assay [16], the target named is Nuclear receptor subfamily 1 group I member 3 (Homo sapiens) (UniProt Q14994). Kind of assay: qHTS assay to identify small molecule antagonists of the constitutive androstane receptor (CAR) signaling pathway (AID 1224838).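 Also: HepG2 cells stably expressing hCAR with CYP2B6 luciferase reporter stimulated by CITCO; nearly all actives have a fitted effect of over 40% in size.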 Also: potency is read from the fitted curve at half-maximal effect. A digest of the protocol: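 Read-out: ONE-Glo luciferase luminescence after 30 min at room temperature. HepG2-CYP2B6-hCAR double-stable cells, compounds in 15-point titration plus 50 nM CITCO final, 24 h at 37 C/5% CO2.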
Chain of Nuclear receptor subfamily 1 group I member 3 (Homo sapiens) (Q14994 whole entry, looked up): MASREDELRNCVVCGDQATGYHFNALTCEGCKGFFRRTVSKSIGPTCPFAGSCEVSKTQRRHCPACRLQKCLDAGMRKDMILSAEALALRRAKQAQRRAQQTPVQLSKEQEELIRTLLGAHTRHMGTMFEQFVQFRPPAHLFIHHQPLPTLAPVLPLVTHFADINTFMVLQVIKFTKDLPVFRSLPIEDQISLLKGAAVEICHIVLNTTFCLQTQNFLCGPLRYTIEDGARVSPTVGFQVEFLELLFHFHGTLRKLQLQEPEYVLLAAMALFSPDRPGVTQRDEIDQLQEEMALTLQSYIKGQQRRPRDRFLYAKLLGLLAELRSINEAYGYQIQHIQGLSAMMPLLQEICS

Assay [17] has the same target. Nature of the assay: qHTS assay to identify small molecule agonists of the constitutive androstane receptor (CAR) signaling pathway (AID 1224839). Also: nearly all actives have a fitted effect of over 15% in size. Also: potency is read from the fitted curve at half-maximal effect.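 As to activation: HepG2 cells stably carrying human CAR and a CYP2B6 luciferase reporter.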 A digest of the protocol: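 In this screen, CAR-driven CYP2B6 promoter activity is measured by luminescence in HepG2-CYP2B6-hCAR cells after 24 h with test compounds and 0.75 uM PK11195 (final concentration).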
The nature of assay [18]: A CellTox Green Cytotoxicity Assay to monitor cytotoxicity in HEK293 cells - 0 hour (AID 1224869). Also: nearly all actives have a fitted effect of over 50% in size. A digest of the protocol:
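Read-out: fluorescence of a cell-impermeant cyanine dye staining DNA of dead cells, proportional to cytotoxicity. HEK293, 600 cells/well with reagent, compound (23 nL DMSO) added after 5 h; reads at 0, 8, 16, 24, 32, 40 h.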
% is scaled to controls: 0 for no effect and ±100 for the full control effect.

Chain of Thyrotropin receptor (Homo sapiens) (P16473 whole entry, looked up): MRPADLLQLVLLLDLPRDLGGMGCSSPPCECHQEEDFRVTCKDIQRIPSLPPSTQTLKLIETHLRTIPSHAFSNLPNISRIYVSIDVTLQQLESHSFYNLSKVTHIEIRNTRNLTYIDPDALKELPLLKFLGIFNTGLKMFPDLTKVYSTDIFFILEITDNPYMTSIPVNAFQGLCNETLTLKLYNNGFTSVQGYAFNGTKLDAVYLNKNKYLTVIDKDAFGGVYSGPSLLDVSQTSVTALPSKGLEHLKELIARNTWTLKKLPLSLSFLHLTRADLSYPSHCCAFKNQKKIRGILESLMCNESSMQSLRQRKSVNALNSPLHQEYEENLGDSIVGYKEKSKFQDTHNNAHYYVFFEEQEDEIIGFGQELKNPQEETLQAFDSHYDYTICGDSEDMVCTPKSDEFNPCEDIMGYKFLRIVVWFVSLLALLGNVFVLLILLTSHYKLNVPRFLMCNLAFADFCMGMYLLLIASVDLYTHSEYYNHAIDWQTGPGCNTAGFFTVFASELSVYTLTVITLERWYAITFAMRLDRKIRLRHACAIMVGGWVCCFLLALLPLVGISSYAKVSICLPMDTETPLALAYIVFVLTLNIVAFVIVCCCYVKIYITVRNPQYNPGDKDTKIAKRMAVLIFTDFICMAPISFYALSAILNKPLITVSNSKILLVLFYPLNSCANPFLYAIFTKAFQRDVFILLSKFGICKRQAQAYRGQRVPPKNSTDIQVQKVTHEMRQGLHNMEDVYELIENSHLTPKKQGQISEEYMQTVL
Chain of Luciferin 4-monooxygenase (Photinus pyralis) (P08659 whole entry, looked up): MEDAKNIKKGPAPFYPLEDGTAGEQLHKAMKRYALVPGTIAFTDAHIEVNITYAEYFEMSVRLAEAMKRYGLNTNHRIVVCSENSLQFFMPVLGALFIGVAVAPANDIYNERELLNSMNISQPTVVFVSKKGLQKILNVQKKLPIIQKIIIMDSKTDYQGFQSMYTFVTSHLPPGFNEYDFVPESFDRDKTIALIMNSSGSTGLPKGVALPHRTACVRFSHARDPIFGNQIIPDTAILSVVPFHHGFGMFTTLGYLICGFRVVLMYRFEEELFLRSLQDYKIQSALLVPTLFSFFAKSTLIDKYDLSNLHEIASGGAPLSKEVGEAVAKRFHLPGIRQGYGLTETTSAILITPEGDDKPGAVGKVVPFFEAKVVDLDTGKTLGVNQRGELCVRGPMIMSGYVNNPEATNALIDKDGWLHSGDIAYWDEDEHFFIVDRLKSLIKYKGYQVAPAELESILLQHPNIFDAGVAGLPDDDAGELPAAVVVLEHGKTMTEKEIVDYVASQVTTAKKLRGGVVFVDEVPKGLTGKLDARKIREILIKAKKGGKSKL

Take `ClCc1cccc(Cl)c1`: the Potency entry in assay [1], in [2], in [3], in [4], in assay [5] and in assay [6] was “inactive” in each case. The Potency result in [7], in [8], in assay [9], in assay [11], in assay [12] and in assay [14] was “inactive” in each case. Also, the Potency result in [15] is “inactive”. Moreover, the result in [10] was inactive. The activity change, positive = activation in assay [13] is -9.7% [at 42.5 µM].

As to `CC(C)(CCl)C(=O)Cl`, the Potency entry in assay [1], in [2], in assay [3], in assay [16], in assay [17] and in [4] was “inactive” throughout. The Potency result in assay [7], in assay [9], in assay [11], in assay [14], in [15] and in assay [18] was “inactive” each time. Further, the result in assay [10] was inactive.

On to `II`, for which the Potency in assay [1] is 28.3 µM (active); in [11] it was 80 µM (active); in assay [14] it was 15.5 µM (active). Besides, the Potency entry in [2], in assay [3], in assay [16], in assay [17], in assay [4] and in assay [9] was “inactive” each time. The Potency entry in assay [15] and in assay [18] was “inactive” throughout.

Regarding `CC1(C)CCC(Cc2ccc(Cl)cc2)C1(O)Cn1cncn1` (stereo unspecified), the Potency entry in [1], in assay [2], in assay [3], in [16], in [17] and in assay [6] was “inactive” throughout. Moreover, the Potency entry in assay [9] and in assay [14] was “inactive” each time. Besides, the Potency in assay [5] was 38.6 µM (active); in assay [11], 101 µM (active); in [12], 30.6 µM (active); in [15] it was 24.5 µM (active). Besides, in assay [10], the call was inactive. Moreover, in assay [13], the activity change, positive = activation was -53.4%.

For `O=C(O)C1(c2ccc3c(c2)OC[C@H](Cc2ccc(-c4ccccc4)cc2)[C@H]3O)CCCC1`, the Potency in assay [1] was 71 µM (active); in assay [11], 101 µM (active); in assay [12] it was 61.1 µM (active). In addition, the Potency result in [2], in assay [3], in assay [17], in assay [4], in assay [6] and in [9] was “inactive” throughout. Besides, the Potency entry in assay [14] and in assay [18] was “inactive” throughout. For the same compound, the activity change, positive = activation in [13] is -42.3%.

Turning to `CC(C)(C)c1cc([N+](=O)[O-])cc([N+](=O)[O-])c1O`, the Potency in [1] was 70.8 µM (active); in assay [2], 13.6 µM (active); in assay [3] it was 15.3 µM (active); in assay [16] it was 17.2 µM (active); in [4], 15.3 µM (active). In addition, the Potency entry in [17], in [7], in assay [8], in [9], in assay [11] and in assay [14] was “inactive” in each case. In addition, the Potency result in [18] was “inactive”. Also, the result in [10] was inactive.

Consider `CCO[C@H]1O[C@@H]2OC3(C)CC[C@H]4[C@H](C)CC[C@@H]([C@H]1C)[C@@]24OO3`, for which the Potency result in [1], in assay [2], in assay [3], in assay [16], in [4] and in assay [6] was “inactive” in each case. Also, the Potency result in [8], in [11], in assay [14], in assay [15] and in [18] was “inactive” throughout. For the same compound, the values for the Potency in assay [17], in [5] and in [12] were 4.22 µM (active), 0.668 µM (active) and 0.531 µM (active), respectively. The call in assay [10] was inactive. Besides, the activity change, positive = activation in [13] was -53.8% [at 42.5 µM].

For `CC(=O)c1cc2c(cc1C)C(C)(C)C(C)CC2(C)C` (stereo unspecified), the Potency entry in [1], in [2], in assay [3], in assay [16], in assay [7] and in assay [14] was “inactive” in each case. Besides, the Potency entry in assay [15] and in [18] was “inactive” in each case. For the same compound, the Potency is 24.3 µM (active) in [17], 43.6 µM (active) in assay [8], 101 µM (active) in assay [9] and 89.8 µM (active) in assay [11].

For `CCCCCCCCCC(=O)O[C@H]1CC[C@H]2[C@@H]3CCC4=CC(=O)CC[C@@H]4[C@H]3CC[C@]12C`, the Potency result in assay [1], in assay [2], in assay [3], in [17], in assay [4] and in assay [8] was “inactive” each time. For the same compound, the Potency entry in [9], in assay [11], in assay [14] and in assay [15] was “inactive” each time.
